# Screening data: PubChem, several laboratories
# Shown are actives, neighbours in structure and some others; about 4.3% of the full set was active somewhere.
# SMARCA2 activ = increases SMARCA2 function in MMTV reporter cells | MG213 cells, MMTV-luciferase reporter, dexamethasone, overnight | activation, % at 9.1 µM | 370,000 tested, 1% active | AID 652017; in the data active = activation above about 7.8%;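 also: 0% = vehicle wells and 100% = reference activator wells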
# MITF act = MITF TRPM1 promoter activation in melanoma cells | SK-MEL-5 TRPM1-promoter luciferase, 24 h; % of positive control, neutral wells = 0 | activation, % at 12.5 µM | 300,000 tested, 0.75% active | AID 588334;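 active = mean activation of at least 80% with every replicate also reaching 80%; inconclusive = mean reaches 80% but some replicate falls short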;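 also: 0% = neutral control wells and 100% = parthenolide positive control wells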
# esBAF inh = inhibitors of esBAF chromatin remodeling in mouse ES cells | Bmi1-luciferase knock-in reporter, 24 h; 100% = twice the neutral-well signal | reporter increase, % at 12.5 µM | 350,000 tested, 2% active | AID 602393; in the data active = activation above about 40%; inconclusive = no clear call, values can overlap the other calls;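 also: 0% = median of the plate's neutral control wells and 100% = double that signal; a rise in the Bmi1 reporter signal indicates esBAF inhibition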
# HSF1 inhib = HSF1 inhibition; activity change, negative = inhibition, % at 7.5 µM (by protocol); 300,000 tested, 0.77% active; AID 2098; NIH3T3-HGL HSE-luciferase, MG132-induced, luminescence 8 h; active compounds read low;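 active = more than half of replicate wells show activity change below -50%, luminescence cut by over half; inconclusive = some wells, but at most half, below -50%; inactive = no replicate well below -50%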;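 also: luciferase reports HSF-1 transcriptional activity via heat shock element; 0% = median of DMSO wells and -100% = zero luminescence signal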
# Wnt bcat act = activates Wnt/beta-catenin signaling in a reporter cell assay; activator, plate reader; activation, % at 9.35 µM; 300,000 tested, 1.2% active; AID 743398; in the data active = activation above about 30%, passing the limit was not always enough; inconclusive = no clear call, values can overlap the other calls;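 also: 0% = neutral control wells and 100% = positive control wells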
# HSF-1 act = increases HSF-1 driven luciferase reporter signal | NIH3T3-HGL HSF-1 luciferase reporter, MG132, 8 h; 100% = twice DMSO control signal | activation, % at 9 µM | 300,000 tested, 1.7% active | AID 504408;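 active = mean replicate activation of at least 50% with a set share of replicates each reaching 50%; inconclusive = only one of those two conditions met; inactive = mean below 50% and too few replicates reaching it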;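 also: 0% = median of the neutral control wells and 100% = twice that signal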
# Starred values were filed as active, the others as inactive; ? = inconclusive; / = no result given.
SMILES,SMARCA2 activ,MITF act,esBAF inh,HSF1 inhib,Wnt bcat act,HSF-1 act
CCCNC(=O)C[C@@H]1C[C@H]2c3cc(NC(=O)Cc4ccncc4)ccc3O[C@H]2[C@@H](CO)O1,/,/,-5,/,/,/
O=C(NC(=S)Nc1ccc2ncccc2c1)c1ccccc1,4,75,67*,7,15,25
CNC[C@@H]1OCCCC[C@H](C)Oc2ccc(NS(=O)(=O)c3ccc(F)cc3)cc2C(=O)N([C@@H](C)CO)C[C@H]1C,/,/,-4,/,/,/
CC(C)NC(=O)C1C(c2ccc(C(F)(F)F)cc2)=Nc2ccccc2N1C(=O)c1ccccc1 (stereo not given),-2,/,/,/,45*,/
CCN(CC)CCCN(Cc1cc2cc3c(cc2[nH]c1=O)OCO3)C(=S)Nc1ccccc1OC,2,5,1,-1,-5,5
O=C(NCc1ccco1)C1CCCN(S(=O)(=O)c2ccc([N+](=O)[O-])cc2)C1 (stereo not given),3,/,/,/,/,/
N/C(=N\OC(=O)c1ccc(Cl)cc1)c1ccccn1,1,9,-70,-48,/,-54
Cc1nc2ccc(NC(=O)c3sccc3C)cc2s1,6,44,46*,30,12,61*
C[C@H](CO)N1C[C@H](C)[C@@H](CN(C)Cc2ccc(Cl)c(Cl)c2)Oc2ccc(NC(=O)CCC(F)(F)F)cc2CC1=O,/,/,2,/,/,/
COc1cc(Br)cc(/C=C/c2ccc3cccc(O)c3n2)c1OC,0,-22,9,-3,1,10
COc1ccc(Nc2ccc3c(c2)=NC2(CCCCC2)[N+]=3[O-])cc1,-11,/,-82,58,12,79*
O=C(C[C@H]1CC[C@@H](NC(=O)Nc2cc(F)ccc2F)[C@H](CO)O1)Nc1ccccc1,/,/,-5,/,/,/
C[C@@H]1CN([C@@H](C)CO)C(=O)Cc2cc(NC(=O)C3CC3)ccc2O[C@H]1CN(C)C(=O)Nc1ccc2c(c1)OCO2,/,/,0,/,/,/
COc1ccc(/C=C/C(=O)c2ccc(Cl)s2)cc1O,2,/,56*,-5,/,-25
Cc1cccc(S(=O)(=O)N2C[C@@H](O)COC[C@@H]3O[C@H](CC(=O)NCc4ccncn4)CC[C@H]32)c1,/,/,-5,/,/,/
COc1ccc(Cc2nc3ccc(C(=O)NCC(C)(C)OC)cc3o2)cc1,7,104*,76*,20,8,29
O=C(COc1ccccc1Br)c1ccc2c(c1)OCO2,1,58,43*,10,13,26
CCC(=O)N1[C@H](C(=O)N(C)C)[C@@H](CO)[C@@H]2Cn3c(ccc(-c4ccccc4)c3=O)[C@@H]21,/,/,-2,/,/,/
CS(=O)(=O)c1ccc(-c2sc3ccccc3c2C(=O)N2CCN(c3ccc(F)cc3)CC2)cc1,7,94*,34,/,45*,/
CNC[C@@H]1Oc2ccc(NC(=O)NC3CCCCC3)cc2CC(=O)N([C@@H](C)CO)C[C@@H]1C,/,/,-6,/,/,/
COc1ccc2nc(NC(=O)c3cccs3)sc2c1,0,/,?,1,48*,22
S=C(Nc1ccc(Cl)cc1)Nc1cccc2cnccc12,-1,-6,/,23,20,61*
CCCN(Cc1ccccc1)C(=S)NC(=O)c1ccccc1[N+](=O)[O-],-1,-19,/,-60*,-1,-67
Cc1ccc(NC(=O)C2=NNC(=O)CC2)cc1F,5,40,/,13,34*,41
COc1ccc(C(c2c(C)n(C)n(-c3ccccc3)c2=O)c2c(C)n(C)n(-c3ccccc3)c2=O)cc1O,/,/,/,3,/,12
SMILES,SMARCA2 activ,MITF act,esBAF inh,HSF1 inhib,Wnt bcat act,HSF-1 act
CCOC(=O)c1cnn(-c2ccccc2)c1NC(=O)CN1CCCCC1,-4,/,-5,-2,41*,15
Cc1ccc(-c2csc(NC(=O)CSc3nc(C)cs3)n2)cc1,-4,46,45*,13,6,17
COc1ccc(/C=N/N2CCOCC2)cc1O,0,14,20,1,/,1
COc1cccc(C(=O)O/N=C(\N)c2ccncc2)c1,7.8*,53,37,-2,0,13
CNC(=S)N/N=C/c1ccc(-c2cccc(C(=O)O)c2)o1,5,-1,/,-60*,-2,-66
Cn1c2ccccc2c(=O)c2ccc(-c3ccc4c(c3)OCO4)cc21,6,84*,49*,46,41*,?
Cc1ccccc1OCCCn1c(=O)sc2ccccc21,2,72,54*,-6,/,0
COC(=O)c1ccc(NC(=O)Cc2ccccc2)cc1,3,/,/,12,39*,26
COc1ccc(CN2CCNC(=O)C2CC(=O)NCc2cnn(C)c2)cc1OC (stereo not given),0,-7,-7,-2,-1,7
Cc1cccc2cc(CN(Cc3ccccc3)C(=S)NCCCN(C)C)c(=O)[nH]c12,3,22,/,-74*,-3,-78
CCN1C(=O)N/C(=C/c2ccc(C)o2)C1=O,3,-2,/,-14,-3,-13
CCn1cc(C(=O)N2CCN(c3ccccn3)CC2)c2cc(OC)c(OC)cc2c1=O,8.4*,2,-9,/,-1,/
CCCCOc1nc(N2CCOCC2)nc(C)c1[N+](=O)[O-],-2,6,/,-3,0,11
COc1ccccc1-c1noc(-c2ccccc2)n1,7,33,/,17,/,35
CCOC(=O)Cc1nnc(Nc2cccc(C)c2)c2ccccc12,-2,/,-2,65,/,80*
NCCCCCc1nnc(SCc2ccccc2Cl)o1,-10,/,-62,-9,/,-17
O=C(COc1ccc(Cl)cc1Cl)Nc1ccccc1F,1,/,/,0,45*,4
CC(C)NC(=O)N1[C@@H]2CN(C(=O)C3CCC3)c3ccccc3[C@@H]2[C@@H]1CO,/,/,4,/,/,/
COc1cccc(C(=O)Nc2cccc(SC)c2)c1,4,80*,60*,37,5,62*
O=[N+]([O-])c1ccc(Sc2ccccc2)nc1,0,1,-7,17,0,53*
CC1=NN(C(N)=S)C(C)(C)C1,0,-4,-4,-55*,-1,-66
Cc1cc(C)cc(NC(=O)c2sc3nc4n(c(=O)c3c2C)CCC4)c1,5,38,21,16,3,27
C[C@H]1CN([C@@H](C)CO)S(=O)(=O)c2ccc(-c3ccc(C#N)cc3)cc2O[C@H]1CN(C)C,/,/,-4,/,/,/
Cc1cccc(N(CC(=O)Nc2ccccc2-c2ccccc2)S(=O)(=O)c2ccccc2)c1C,-3,-2,/,18,-8,53*
